# A selection: hits, their analogues and other compounds. The true share with any hit is near 3%.
# BCR signal inh: inhibitors of chronic active B-cell receptor signaling; ABC-DLBCL IkBa-CBG/CBR reporter, luminescence ratio, 4 h; Potency, µM (doses to about 46.1 µM), without a hit: at the highest dose activity change, negative = inhibition, hits mostly inhibitors; 340,000 compounds, 0.05% hits; AID 493014; active = well fitted inhibition curve with a large enough effect in the signal ratio, with a control signal flat, not every such curve was filed as active; inconclusive = small, poorly fitted or top-dose-only effect, or effect the other way, or a change in a side signal; the % refers to the signal ratio;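 also: potency is read from the fitted curve at half-maximal effect; plate controls were basal doxycycline-induced cells for no effect and cells given 10 µM MG132 for full effect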
#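 TMD8 human ABC-DLBCL cells with doxycycline-inducible IκBα–green luciferase fusion and unfused red luciferase, in 0.5% FBS medium; compounds up to 46 uM, 4 h at 37C. Green/red luminescence ratio, filter-overlap corrected, fitted to concentration-response curves.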
# KCNH2 WT inh: blocks the wildtype human KCNH2 potassium channel | 340,000 compounds, 0.37% hits | Q12809 | U2OS, BacMam KCNH2, thallium flux FluxOr; active compounds read low | activity change, % at 1.84 µM | AID 720551;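 active = maximum activity change below -70%; inconclusive = maximum activity change between -70% and -50%; inactive = maximum activity change above -50%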; also: % is scaled to controls: 0 for no effect and ±100 for the full control effect
#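 U2OS cells were transduced with wild-type KCNH2 virus (2.03 x 10^8 / mL) for 4 h at room temperature, then cultured overnight at 37 C. Thallium flux was read with FluxOr dye. Rate constants were normalized to DMSO controls.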
# ALOX12 inh: blocks human arachidonate 12S-lipoxygenase. P18054. purified 12hLO, xylenol orange hydroperoxide absorbance. Potency, µM (highest dose often 108 µM), for inactives: top-dose activity change, negative = inhibition, hits mostly inhibitors. 580,000 compounds, 1.1% hits. AID 1671190; active = well fitted inhibition curve with a large enough effect; inconclusive = small, poorly fitted or top-dose-only effect, or another doubt; inactive = no such curve, though single readings can be large or run the other way; also: potency is read from the fitted curve at half-maximal effect; % is scaled to controls: 0 for no effect and ±100 for the full control effect
#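 Hydroperoxide product was detected by ferrous iron/xylenol orange as the 573 to 405 nm absorbance ratio. Arachidonic acid at 40 uM (final) was turned over for 30 min at room temperature by 150 nM human 12hLO, pH 7.0 Hepes buffer, after 15 min compound preincubation.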
# ClpP mod: qHTS Assay for Activators of ClpP; 340,000 compounds, 1.9% hits; ATP-dependent Clp protease proteolytic subunit (Bacillus subtilis (strain 168)), P80244; Potency, µM (top dose mostly 57.5 µM), without a hit: top-dose activity change, negative = active; AID 651965, 2013; purified B. subtilis ClpP, FRET peptide cleavage, 20 min; active = well fitted falling curve with a large enough effect; inconclusive = small, poorly fitted or top-dose-only effect; inactive = no such curve, though single readings can be large or run the other way; also: potency is read from the fitted curve at half-maximal effect; the source files actives as falling curves though it sought activators and does not explain the sign; nearly all actives have a fitted effect of over 65% in size
# Target sequence (P80244 whole entry, looked up): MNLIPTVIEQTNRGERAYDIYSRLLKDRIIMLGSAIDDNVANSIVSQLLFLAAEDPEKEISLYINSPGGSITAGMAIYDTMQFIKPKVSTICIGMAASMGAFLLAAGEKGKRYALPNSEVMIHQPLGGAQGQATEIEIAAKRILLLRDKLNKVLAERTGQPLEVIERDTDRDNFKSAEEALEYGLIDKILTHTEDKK
#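 Buffer: 100 mM Tris/HCl pH8, 100 mM KCl, 0.05% low protease BSA, 2.5% glycerol, 0.01% Tween-20. ClpP 10 microg/mL final; 20 min RT; delta FRET normalized to ADEP and DMSO controls.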
# KCNH2 3.1 block: inhibitors of human KCNH2 3.1 potassium channel isoform. U2OS KCNH2 3.1, thallium flux FluxOr; active compounds read low. activity change, % (tested at about 1.8 µM). 340,000 compounds, 0.95% hits. AID 720553;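 active = maximum activity change below -70%; inconclusive = maximum activity change from -70% to -50%; inactive = maximum activity change above -50%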;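 also: thallium influx rate constant from kinetic fluorescence after stimulation buffer; % is scaled to controls: 0 for no effect and ±100 for the full control effect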
#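 Measured as rate of thallium-driven FluxOr signal in transduced U2OS cells carrying the 3.1 channel, read kinetically for 2 min upon stimulation; values are rate constants scaled to DMSO control wells.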
# LDHA block: inhibitors of human lactate dehydrogenase A. purified LDHA, NADH/diaphorase-resazurin fluorescence; active compounds read low. activity change, % (values are at about 110 or 230 µM). 480,000 compounds, 0.15% hits. AID 1347041; in the data active = activity change below about -30%; inconclusive = mostly about -25% to -30%;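 also: plate controls were DMSO wells for no effect and wells without enzyme for full effect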
#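 Resorufin fluorescence (ex540/em590), read at 0 and 20 min after diaphorase/resazurin addition, reports the NADH left after a 5 min room-temperature reaction of 2 nM human LDH5 with 0.06 mM NADH and 0.2 mM pyruvate.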
# Starred values were filed as active, the others as inactive; u = inconclusive; x = not tested or not shown; [ ] = dose if it differs, or a comment.
SMILES,BCR signal inh,KCNH2 WT inh,ALOX12 inh,ClpP mod,KCNH2 3.1 block,LDHA block
O=S(=O)(c1ccc(SCc2cc3c(cc2Br)OCCO3)nc1)N1CCOCC1,x,x,6%,x,x,1
Clc1ccc(CN2C3=NCCCN3c3ccccc32)c(Cl)c1,0%,-1,x,2%,-94*,-3
Cc1ccc(Cl)cc1NC(=S)NCCSc1ccccc1,x,x,-95%,x,x,9
OC1(CN2CCCN(c3nc4ccccc4s3)CC2)CNCCOC1 (centres undefined),x,x,70%,x,x,x
CCCN1CCN(c2cc3c(cc2F)c(=O)c(S(=O)(=O)c2ccc(CC)cc2)cn3CC)CC1,x,x,-2%,u,x,-1
CCN(CC)CCCN(Cc1cc2cc(OC)ccc2[nH]c1=O)C(=O)Nc1ccc(F)cc1,u,u,0%,28µM*,-39,-3
O=C(NCc1ccc(F)cc1)c1ccc(S(=O)(=O)Nc2cccc(C(F)(F)F)c2)cc1,u,-5,u,14µM*,-4,-1
CC(=O)N1CCN(c2ccc(NC(=S)NC(=O)c3ccc(C)c([N+](=O)[O-])c3)cc2)CC1,-4%,-11,u,32µM*,11,-4
O=C(Nc1ccn(Cc2ccc(Cl)cc2)n1)c1ccc2c(c1)OCO2,x,-7,-21%,-1%,0,-1
COc1cccc(OC)c1OCCCCN1CCC(Cc2ccccc2)CC1,-11%,-8,u,x,-71*,-22
CC1(C)CC(=O)C2=C(C1)OC(N)=C(C#N)C2c1c2ccccc2cc2ccccc12 (centres undefined),x,x,u,x,x,21
O=C(NCc1ccco1)c1cc2cc(Br)ccc2[nH]1,x,x,32µM*,x,x,-1
COC(=O)C(C)Oc1ccc2c(=O)c(-c3ccccc3)c(C(F)(F)F)oc2c1 (centres undefined),x,x,0%,x,x,5
CCOc1cc(/C=C(/C#N)c2ccc(C(F)(F)F)cn2)ccc1O,x,x,-49%,x,x,7
O=C(c1cccc(Cl)c1)N1CCC2(CC1)NC(=O)N(c1ccccc1Cl)N2,x,x,1.6µM*,x,x,x
N#Cc1cc(-c2ccccc2)cnc1Sc1ccc(Cl)cc1,5%,-5,0%,u,-20,-7
CN(Cc1ccc(F)cc1F)C(=O)c1cc(Br)ccc1O,x,x,10µM*,x,x,17
O=C(NCc1ccccn1)C1c2ccccc2C(=O)N(Cc2ccccc2)C12CCCCC2 (centres undefined),x,x,5%,x,x,0
COc1cc(CN2CCN(Cc3ccccc3C)CC2)cc(OC)c1O,x,x,1µM*,x,x,49
CCC(=O)N1N=C(c2c(-c3ccccc3)c3cc(C)ccc3[nH]c2=O)CC1c1ccco1 (centres undefined),x,x,u,x,x,4
Cc1ccccc1C(=O)OCc1nnc(-c2ccc(Cl)cc2)o1,u,-2,-3%,0%,-77*,-3
CCN(CC)CCNC(=O)c1ccc(NC(=O)Cc2cccc(C(F)(F)F)c2)cc1,x,x,45µM*,x,x,-3
CC(C)c1cc(=O)oc2cc(OS(=O)(=O)c3ccc(S(C)(=O)=O)cc3)ccc12,x,x,11%,x,x,4
COC(=O)C1=CN(Cc2cccs2)C=C(C(=O)OC)C1c1cccc(OC)c1OC,-1%,0,-2%,32µM*,-14,6
CC(C)c1ccc(/C=C/C(=O)NCCC2=CCCCC2)cc1,u,-4,40µM*,-1%,-30,-1
SMILES,BCR signal inh,KCNH2 WT inh,ALOX12 inh,ClpP mod,KCNH2 3.1 block,LDHA block
COc1ccc(C(=O)N2CCCC2)c(OC2CCN(C(=O)c3ccn[nH]3)CC2)c1,x,x,13%,x,x,x
O=C(Nc1nc(-c2ccc(Cl)cc2)cs1)C1CCN(C(=O)c2ccoc2)CC1,x,x,u,x,x,-1
CCc1ccc(NC(=O)NCC2CCN(Cc3cccc(Cl)c3)CC2)cc1,-1%,16,u,-5%,-91*,-4
COc1ccc(/C=N/NC(=O)c2nc(-c3ccccc3)cc(-c3ccccc3)n2)cc1,-1%,-24,402%,u,-88*,-8
COc1cc(C#N)ccc1OC(=O)Cc1coc2ccc3ccccc3c12,x,x,8%,x,x,9
COc1ccc(/C=N/NC(=O)c2ccc(F)cc2)cc1CN1CCc2cc(OC)c(OC)cc2C1C (centres undefined),u,-91*,10%,-5%,-88*,-1
COCCCn1c(=NC(=O)c2ccncc2)c(C#N)cc2c(=O)n3cccc(C)c3nc21,-2%,-1,-20%,0.71µM*,11,2
CC(=O)Nc1ccc(C(=O)OCC(=O)Nc2ccccc2Sc2ccccc2)cc1,-9%,-21,-12%,-1%,-79*,-6
CC1(C)CC(NC(=S)Nc2cccc(F)c2)CC(C)(C)N1,x,x,-10%,x,x,0
O=C(Nc1ccc2c(c1)OCCO2)N1CCC(Cc2nc(-c3ccncc3)n[nH]2)C1 (centres undefined),x,x,52%,x,x,x
CC(C)CSc1n[nH]c(=S)s1,5%,-2,22µM*,x,14,-2
Cc1nn(CCc2nc(-c3ccc(OC(F)F)cc3)cs2)c2[nH]c(=O)cc(C(F)(F)F)c12,x,x,u,x,x,0
Cc1cc(Cl)ccc1N=c1ssnc1Cl,u,-3,u,1%,-1,-7
COc1ccc(-n2cc(CNCc3cccnc3)c(-c3cccc(F)c3)n2)cc1,u,0,-3%,x,-48,-2
CCN(CC)c1ccc(/C=N/NS(=O)(=O)c2ccc(C)c([N+](=O)[O-])c2)cc1,11%,-1,u,2%,-11,-2
Cc1ccc(C2Cn3cnc(C(=O)N4CCC(C(=O)NCc5ccccc5)CC4)c3CO2)cc1 (centres undefined),x,x,59%,x,x,x
COC(=O)c1ccc(NC(=O)COc2cc(C)c(Cl)c(C)c2)cc1,x,x,0%,x,x,-13
COC(=O)c1cccc2c1-c1ccccc1/C2=N/O,u,-6,u,-17%,13,-3
Cc1ccc(C(=O)N/N=C/c2ccc([N+](=O)[O-])s2)cc1,0%,6,-5%,-1%,-14,-35*
Nc1c(Cl)cc(Cl)cc1C(=O)OCC(=O)N1CCCC1,u,-2,-6%,22µM*,-7,-4
Cc1ccc(CN(C)CC(=O)NC(C)c2ccc(C)c(C)c2)o1 (centres undefined),x,x,1%,x,x,7
Cc1ccc(-c2nnn(CC(=O)NCC3CC3)n2)o1,7%,-11,2%,-1%,-3,-8
CN1C2CCC1CC(N(CCc1ccccc1)C(=O)c1ccc(Cl)cc1)C2 (centres undefined),u,-40,21%,0%,u,-3
CC(C)c1ccc(CN2CCC(n3nccc3NC(=O)C3CCCC3)CC2)cc1,x,7,-5%,1%,-72*,-4
COc1ccc(NC(=O)c2c([N+](=O)[O-])c(C(C)(C)C)nn2C)cc1,1%,-12,8%,x,-81*,-8
CCOC(=O)c1sc2nc(C)cc(C)c2c1N,0%,1,-15%,28µM*,15,-3
COc1ccc2[nH]c(=O)c(CN(CCc3ccccc3)C(C)=O)cc2c1,-6%,-36,3%,28µM*,14,-2

# Screening results: PubChem BioAssay, National Center for Advancing Translational Sciences (NCATS)
